Assay results as given in the supplement of paper PMC11219838.
Values without a mark were called inactive.

Key:
Conditions in all cases: 60 µM; 5 days; temperature: 20 °C
[1] = test system: Meloidogyne hapla J2; assay: proportion of mobile M. hapla J2 relative to DMSO control (fraction of DMSO control); higher = more viable, less nematicidal, active = 0.7 or less
Outline: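 Two biological replicates were run and averaged, each on 96-well plates in which about 25 M. hapla J2 sat in distilled water per well. Compound was pinned in to give 60 µM final and 0.6% v/v DMSO, and the sealed plates were shaken at 200 rpm and 20 °C for 5 days before 2 µL 1 M NaOH was added. Mobility was scored microscopically and divided by the mean from the plate's DMSO-only wells, of which there were eight.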

[2] = test system: Caenorhabditis elegans dauer (daf-2(e1370)); assay: proportion of mobile C. elegans dauer larvae relative to DMSO control (fraction of DMSO control); higher = more viable, less nematicidal, active = 0.63 or less; extreme values may be limits of the assay
Outline: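 Compound was added by pinning to 60 µM final, giving 0.6% v/v DMSO, in 96-well plates containing about 20 C. elegans dauers per well in liquid NGM. These dauers came from synchronized larvae held on MYOB plates with E. coli OP50 for 48 h at 25 °C. Plates were sealed and shaken at 200 rpm at 20 °C for 5 days. Under a dissection microscope, the proportion of mobile worms was scored relative to DMSO wells, and two biological replicates were averaged.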

[3] = test system: Ditylenchus dipsaci; assay: proportion of mobile D. dipsaci (mixed stage) relative to DMSO control (fraction of DMSO control); higher = more viable, less nematicidal, active = 0.86 or less; extreme values may be limits of the assay
Outline: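 The worms, D. dipsaci raised on pea plants in Gamborg B-5 agar, were recovered through a filter funnel into water. Each well of a 96-well plate then held about 20 of them in distilled water plus pinned compound at 60 µM final (0.6% v/v DMSO), and the sealed plates were shaken at 200 rpm at 20 °C for 5 days. Following addition of 2 µL 1 M NaOH, mobile worms were counted by microscopy, and mobility was expressed against DMSO controls as the average of two biological replicates.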

Compound	proportion of mobile M. hapla J2 [1]	proportion of mobile C. elegans dauer larvae [2]	proportion of mobile D. dipsaci [3]
Cc1cccc(-c2noc(COc3ccc(Cl)cc3C)n2)c1	0.925	1	1
Brc1ccc(-c2nnc(SCc3ccccc3)o2)cc1	1.04	1	1
COc1cccc(-c2noc(COc3ccccc3Cl)n2)c1	0.998	1	1
Cc1ccc(-c2noc(-c3ccc(C)cc3C)n2)cc1	0.869	1	1
CCNC(=O)c1ccccc1-c1nc(-c2ccc(OC)cc2)no1	0.785	1	1
O=C(Nc1ccc(-c2noc(-c3ccc(F)cc3)n2)cc1)c1ccc(Br)o1	0.972	1	1
Cc1cc(C)cc(NC(=O)CSc2nnc(-c3ccccc3)o2)c1	1.04	1	1
Cc1ccc(SC(C)c2nc(-c3cccnc3)no2)cc1 (stereo unspecified)	0.874	1	1
COc1ccc(-c2noc(-c3cccc(Cl)c3)n2)cc1	0.819	1	1
CCn1c(C)cc(C(=O)CSc2nnc(-c3ccccc3)o2)c1C	0.962	1	1
COc1ccc(-c2nnc(SCc3cccc(C#N)c3)o2)cc1	0.785	1	1
CCOC(=O)c1sc(NC(=O)CSc2nnc(-c3ccc(Cl)cc3)o2)c(C(=O)OCC)c1C	0.906	1	1
Brc1ccc(-c2nnc(-c3cccs3)o2)o1	1.07	0.75	0.362 (active)
CCCCC(=O)Nc1ccccc1-c1nc(-c2ccncc2)no1	1.06	1	1
COc1cccc(-c2nc(-c3ccccc3)no2)c1	1.04	0.861	1
COc1ccc(-c2noc(-c3ccc(C)cc3Cl)n2)cc1	0.969	1	1
CCc1nnc(NC(=O)CSc2nnc(-c3cccc(C)c3)o2)s1	0.815	1	1
CCOc1cc(C#N)ccc1OCc1nc(-c2cccs2)no1	1.07	1	1
Cc1ccc(SCc2nc(-c3ccc(C)cc3)no2)cc1	0.854	1	1
c1ccc(-c2noc(-c3cccs3)n2)cc1 [tioxazafen]	0.937	0 (active)	1
COc1ccc(-c2nnc(SCC(=O)Nc3ccccc3C(C)C)o2)cc1	0.877	1	1
Cc1ccc(-c2nnc(SCc3ccccc3F)o2)cc1	0.636 (active)	1	1
Cc1cccc(-c2noc(-c3ccccc3Cl)n2)c1	0.894	1	1
Cc1cccc(OCc2nc(-c3ccccc3)no2)c1	1.04	1	1

Compound	proportion of mobile M. hapla J2 [1]	proportion of mobile C. elegans dauer larvae [2]	proportion of mobile D. dipsaci [3]
CC(C)(C)C(=O)Nc1ccccc1-c1nc(-c2ccncc2)no1	1	1	1
CC(C)Oc1ccc(-c2nc(-c3cccnc3)no2)cc1	0.899	0 (active)	0.675 (active)
CCOc1nc(-c2ccccc2)ccc1-c1noc(-c2cccc(C)c2)n1	0.805	1	1
CNC(=O)c1ccccc1-c1nc(-c2ccc(Cl)cc2)no1	0.985	1	1
CC(Oc1ccc(C(C)(C)C)cc1)c1nc(-c2ccncc2)no1 (stereo unspecified)	0.856	1	1
Cc1ccc(SCc2nc(-c3cccc(C)c3)no2)cc1	1.01	1	1
Clc1ccccc1-c1nc(-c2ccc3c(c2)OCO3)no1	0.983	1	1
O=C(Nc1ccc(-c2noc(-c3ccccn3)n2)cc1)c1cccc(Cl)c1	0.87	1	1
COc1nc2ccc(C)cc2cc1-c1noc(-c2ccncc2)n1	0.849	1	1
O=C(CSc1nnc(-c2cccc(F)c2)o1)Nc1ccccc1C(=O)c1ccccc1	0.889	1	1
CCOC(=O)c1c(NC(=O)CSc2nnc(-c3ccccc3OCC)o2)sc(C(C)=O)c1C	0.918	1	1
COc1ccccc1-c1nc(-c2ccc(Cl)cc2)no1	0.934	1	1
COc1ccc(-c2noc(-c3ccc(Cl)cc3Cl)n2)cc1	1.04	1	1
O=C(CSc1nnc(-c2cccc(Br)c2)o1)Nc1ccccn1	0.951	1	1
CCOc1nc(-c2ccccc2)ccc1-c1noc(-c2cccc(OC)c2)n1	0.759	1	1
CC(C)CCC(=O)Nc1ccccc1-c1nc(-c2ccccn2)no1	1.03	1	1
Cc1ccccc1OCc1nc(-c2cccs2)no1	0.753	1	1
CC(Oc1ccc(Br)cc1)c1nc(-c2ccncc2)no1 (stereo unspecified)	0.719	0 (active)	1
CCNC(=O)c1ccccc1-c1nc(-c2ccc(F)cc2)no1	0.998	1	1
Cc1cc(OCc2nc(-c3cccnc3)no2)cc(C)c1Br	1.05	1	1
COc1cccc(-c2noc(COc3ccc(C)cc3)n2)c1	0.769	1	1
COc1ccc(-c2nnc(SCC(=O)OCc3ccccc3)o2)cc1	0.953	1	1
COc1ccccc1OCc1nc(-c2cccc(Br)c2)no1	0.499 (active)	1	1
